Assay results from the supplement of paper PMC12636033.
± gives the standard deviation of the averaged measurements. Whole data set: some 33,000 sequences, median “E-score (rank enrichment, -0.5 to 0.5)” near -0.0068, cut for the highest 2% near 0.24. What follows is part of a selection rich in the highest values, with near analogues and random picks from the rest.

System: muMax20 (Max(13-93) K31hArg/K57hArg, M65Nle)
Test: PBM 8-mer E-score (E-score (rank enrichment, -0.5 to 0.5)); higher = stronger preferential binding
Protocol: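 Protein binding microarray (universal PBM chip covering all 10-mers in fixed probe flanks) with chemically synthesized human Max(13-93) bHLH-LZ analogs (not full-length Max) bearing noncanonical residues (hArg, Tha, Aib, Nle at 65) and aromatic Cys staples. Read-out per 8-mer (and its reverse complement): E-score (rank-based enrichment, -0.5 to 0.5) and Z-score of median probe intensity.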

Row | Sequence | PBM 8-mer E-score
1 | TATAAATA | 0.2587 ± 0.0014
2 | TAATTTGA | 0.0569 ± 0.0096
3 | CACCCCAA | 0.206 ± 0.015
4 | CCACGTTA | 0.246 ± 0.059
5 | GTCATACA | 0.118 ± 0.021
6 | ACGAGTGA | -0.0322 ± 0.14
7 | CTAATAAC | 0.19 ± 0.074
8 | CACGATAA | 0.17 ± 0.024
9 | ATGATTAA | 0.169 ± 0.049
10 | AATAACAT | 0.256 ± 0.028
11 | ATAATGTA | 0.276 ± 0.0095
12 | ATGATTAC | 0.149 ± 0.044
13 | AAAGACGG | 0.0825 ± 0.019
14 | CTTTTAGC | 0.0351 ± 0.039
15 | ACACTGCC | -0.0509 ± 0.054
16 | ATTAACTA | 0.283 ± 0.017
17 | CCAATAAA | 0.266 ± 0.026
18 | ACGTCTGA | -0.0769 ± 0.16
19 | AGAATAAT | 0.116 ± 0.05
20 | ATAAACAC | 0.164 ± 0.11
21 | CCATAGAC | -0.0388 ± 0.035
22 | AATCAGCC | -0.00374 ± 0.048
23 | TCAGGTAA | 0.0683 ± 0.047
24 | ATATTAAC | 0.196 ± 0.0065
25 | AACTACGA | 0.0584 ± 0.13

Row | Sequence | PBM 8-mer E-score
26 | CTGTAAAA | 0.0545 ± 0.043
27 | AATACATT | 0.158 ± 0.021
28 | CTGGTCTC | -0.256 ± 0.045
29 | CAAAAACG | 0.111 ± 0.068
30 | ACACTGTG | 0.0421 ± 0.2
31 | ATCATAAA | 0.212 ± 0.046
32 | GATACGCC | -0.108 ± 0.043
33 | CTGAGTTA | -0.0809 ± 0.031
34 | GCCAATTA | -0.00292 ± 0.022
35 | AAAAAACG | 0.241 ± 0.023
36 | CCATTAAC | 0.239 ± 0.015
37 | AATAAAAT | 0.0637 ± 0.011
38 | CGAGCAGC | -0.0303 ± 0.083
39 | TTAAATAA | 0.18 ± 0.063
40 | GCCAAGAA | 0.106 ± 0.011
41 | AACAACAA | 0.243 ± 0.0063
42 | CAATTGTG | 0.0641 ± 0.093
43 | GTGTTTGA | 0.241 ± 0.042
44 | ATAAGGAC | 0.0929 ± 0.069
45 | GGTCGGCA | -0.172 ± 0.038
46 | CAGGGCAC | -0.0777 ± 0.0056
47 | TATTAACA | 0.128 ± 0.13
48 | CTCGAGGA | -0.0146 ± 0.017
49 | AGGCGGGA | 0.0523 ± 0.011
50 | TCAATCCA | 0.105 ± 0.008

Row | Sequence | PBM 8-mer E-score
51 | AACGCATA | 0.0704 ± 0.12
52 | CTTGTATC | 0.0905 ± 0.026
53 | ACGTGCAG | 0.252 ± 0.00027
54 | ATCACATC | 0.00749 ± 0.048
55 | CTCTAACC | -0.0244 ± 0.061
56 | AAAAATAA | 0.0636 ± 0.065
57 | CGGAGCAC | -0.157 ± 0.021
58 | AATACTAC | 0.197 ± 0.038
59 | GCATATGC | 0.24 ± 0.032
60 | CACAGGCC | -0.118 ± 0.0028
61 | AGCATGCA | 0.284 ± 0.11
62 | CACGTGCC | 0.419 ± 0.076
63 | ATAACGCG | 0.073 ± 0.11
64 | TACCGGAA | -0.106 ± 0.24
65 | ATCTAACA | 0.0591 ± 0.057
66 | ATCTCCCA | 0.0498 ± 0.043
67 | ATGTAAAT | 0.154 ± 0.09
68 | CCGTGCAC | 0.0347 ± 0.013
69 | AGAACTCC | -0.0617 ± 0.081
70 | ATCGTAAT | 0.255 ± 0.0089
71 | AAAAACCG | 0.0778 ± 0.087
72 | CAAGGTAC | 0.0659 ± 0.12
73 | CCCGGCTC | -0.299 ± 0.021
74 | CTGTAAAG | -0.0854 ± 0.0043
75 | ATACCCCG | -0.0795 ± 0.096

Row | Sequence | PBM 8-mer E-score
76 | ATCCATAC | 0.15 ± 0.062
77 | CAGTGTGA | 0.2398 ± 0.0018
78 | ATGAGACC | -0.0938 ± 0.12
79 | ATAATGTC | 0.0566 ± 0.18
80 | CCTTAAGA | 0.0233 ± 0.059
81 | ACATAGCA | 0.272 ± 0.032
82 | ACCTGGCG | -0.256 ± 0.014
83 | GAACGAAA | 0.0569 ± 0.079
84 | ACTATAGG | 0.0643 ± 0.011
85 | ATCGGCAA | -0.18 ± 0.089
86 | TAATATAA | 0.232 ± 0.018
87 | CGTTATAG | 0.262 ± 0.046
88 | GTAGAATA | 0.235 ± 0.044
89 | ACTGCCAG | -0.0897 ± 0.06
90 | AACATGCA | 0.206 ± 0.1
91 | CATGTGTA | 0.332 ± 0.054
92 | ACACGTCT | 0.0471 ± 0.065
93 | CAAATATA | 0.162 ± 0.027
94 | AAAGATAC | 0.145 ± 0.05
95 | GCCCCTAA | -0.0669 ± 0.16
96 | AACCCCAA | 0.259 ± 0.015
97 | AGTATATC | -0.038 ± 0.059
98 | CCTTTTTA | 0.0863 ± 0.063
99 | CTCAGACA | 0.044 ± 0.035
100 | AAGTAGCC | -0.0862 ± 0.0056

Row | Sequence | PBM 8-mer E-score
101 | AAGATACT | 0.117 ± 0.038
102 | CGCTCTCC | -0.192 ± 0.091
103 | ATTAAACG | 0.287 ± 0.003
104 | TACGTGCA | 0.155 ± 0.0056
105 | TAGATACA | 0.143 ± 0.12
106 | CTCACGGA | -0.205 ± 0.023
107 | ATCCAGAT | 0.0236 ± 0.27
108 | ACACATTC | -0.0504 ± 0.14
109 | ATCGGTGC | -0.0954 ± 0.028
110 | ATCAGCGC | -0.0642 ± 0.0034
111 | ATACGTAC | 0.188 ± 0.074
112 | CCACGTAG | -0.156 ± 0.06
113 | AGCACGTA | 0.0788 ± 0.0046
114 | GTCTAGTA | 0.252 ± 0.03
115 | CTGATGTA | -0.0502 ± 0.023
116 | AATCAACA | 0.256 ± 0.032
117 | ACCGCGTG | 0.294 ± 0.022
118 | GAGGTGGA | -0.138 ± 0.1
119 | TGTATTAA | 0.184 ± 0.096
120 | GTCAATGA | 0.0559 ± 0.0022
121 | CGCGACCA | -0.136 ± 0.0046
122 | AAATTGTT | 0.136 ± 0.14
123 | GCGATTAA | 0.14 ± 0.13
124 | AGTATTCG | 0.0983 ± 0.088
125 | ATAACATG | 0.199 ± 0.064

Row | Sequence | PBM 8-mer E-score
126 | AATATTCA | 0.259 ± 0.0058
127 | ATAGTAGA | 0.253 ± 0.031
128 | GACAAAAA | 0.144 ± 0.007
129 | AATGTTGG | 0.0876 ± 0.073
130 | ACCAACAT | 0.0339 ± 0.18
131 | AACGTGGT | 0.285 ± 0.029
132 | ACACGTAG | 0.0342 ± 0.052
133 | CTACAAAA | 0.0991 ± 0.063
134 | CAAGCCAA | -0.034 ± 0.1
135 | CTCGTCCA | -0.0336 ± 0.048
136 | AGCGGCCC | -0.191 ± 0.026
137 | CGTGCACA | 0.098 ± 0.028
138 | CCTCCTAC | -0.0317 ± 0.12
139 | ATGCAACA | 0.211 ± 0.041
140 | ATTCATTC | 0.287 ± 0.035
141 | AATAGTAA | 0.152 ± 0.012
142 | AGCATTAG | 0.142 ± 0.042
143 | ACATGTAT | 0.307 ± 0.067
144 | ATCAACAT | 0.241 ± 0.022
145 | CCTCCCTA | -0.153 ± 0.075
146 | GGGGCGGA | 0.0311 ± 0.065
147 | CCTATATC | -0.0516 ± 0.071
148 | ACACATAA | 0.265 ± 0.041
149 | TATAGTAA | 0.28 ± 0.024
150 | AGCATTTC | 0.141 ± 0.0034

Row | Sequence | PBM 8-mer E-score
151 | GGGCCCCC | -0.386 ± 0.075
152 | CCGGCAAA | -0.223 ± 0.11
153 | ATACAAAG | 0.136 ± 0.09
154 | ACCACCGC | -0.0018 ± 0.023
155 | ATTGTATA | 0.131 ± 0.13
156 | CAGATGTA | 0.138 ± 0.011
157 | ATGTGAAA | 0.317 ± 0.057
158 | CAATATTC | 0.0728 ± 0.011
159 | ACAAAACG | 0.187 ± 0.013
160 | ACTTATAA | 0.0449 ± 0.25
161 | ACTTTCTC | 0.0328 ± 0.03
162 | CGACGGTC | -0.172 ± 0.15
163 | ATCCTGTC | -0.0955 ± 0.045
164 | AAGATAGT | 0.0344 ± 0.11
165 | AGATCTTC | -0.15 ± 0.053
166 | ACGTGGCA | 0.256 ± 0.033
167 | GCGTGCAA | 0.0854 ± 0.022
168 | CAGATCTG | -0.123 ± 0.089
169 | TCTGACAA | -0.0236 ± 0.026
170 | TATTACAA | 0.236 ± 0.041
171 | ATCGGACG | -0.0422 ± 0.092
172 | ATAATGAC | 0.122 ± 0.01
173 | ACAATCAA | 0.0227 ± 0.021
174 | CGATATAA | 0.267 ± 0.016
